# According to PMC4336329 (PLoS ONE, 2015):
# Out of some 310,000 compounds screened, about 14,000 (4.5%) showed an effect of 50% or more. The effect is printed as a negative number. Only a selection was taken, and strong results are over-represented in it overall.
# Biological target: human ether-à-go-go-related gene (hERG) potassium channel (human, UniProt Q12809)
# Assay: primary screen, population patch clamp on CHO cells stably expressing hERG; higher = less effect of the substance
# 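Also: peak tail current of the secondary pulse compared with the same well before compound.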
# human ether-à-go-go-related gene (hERG) potassium channel, sequence (Q12809 whole entry, looked up): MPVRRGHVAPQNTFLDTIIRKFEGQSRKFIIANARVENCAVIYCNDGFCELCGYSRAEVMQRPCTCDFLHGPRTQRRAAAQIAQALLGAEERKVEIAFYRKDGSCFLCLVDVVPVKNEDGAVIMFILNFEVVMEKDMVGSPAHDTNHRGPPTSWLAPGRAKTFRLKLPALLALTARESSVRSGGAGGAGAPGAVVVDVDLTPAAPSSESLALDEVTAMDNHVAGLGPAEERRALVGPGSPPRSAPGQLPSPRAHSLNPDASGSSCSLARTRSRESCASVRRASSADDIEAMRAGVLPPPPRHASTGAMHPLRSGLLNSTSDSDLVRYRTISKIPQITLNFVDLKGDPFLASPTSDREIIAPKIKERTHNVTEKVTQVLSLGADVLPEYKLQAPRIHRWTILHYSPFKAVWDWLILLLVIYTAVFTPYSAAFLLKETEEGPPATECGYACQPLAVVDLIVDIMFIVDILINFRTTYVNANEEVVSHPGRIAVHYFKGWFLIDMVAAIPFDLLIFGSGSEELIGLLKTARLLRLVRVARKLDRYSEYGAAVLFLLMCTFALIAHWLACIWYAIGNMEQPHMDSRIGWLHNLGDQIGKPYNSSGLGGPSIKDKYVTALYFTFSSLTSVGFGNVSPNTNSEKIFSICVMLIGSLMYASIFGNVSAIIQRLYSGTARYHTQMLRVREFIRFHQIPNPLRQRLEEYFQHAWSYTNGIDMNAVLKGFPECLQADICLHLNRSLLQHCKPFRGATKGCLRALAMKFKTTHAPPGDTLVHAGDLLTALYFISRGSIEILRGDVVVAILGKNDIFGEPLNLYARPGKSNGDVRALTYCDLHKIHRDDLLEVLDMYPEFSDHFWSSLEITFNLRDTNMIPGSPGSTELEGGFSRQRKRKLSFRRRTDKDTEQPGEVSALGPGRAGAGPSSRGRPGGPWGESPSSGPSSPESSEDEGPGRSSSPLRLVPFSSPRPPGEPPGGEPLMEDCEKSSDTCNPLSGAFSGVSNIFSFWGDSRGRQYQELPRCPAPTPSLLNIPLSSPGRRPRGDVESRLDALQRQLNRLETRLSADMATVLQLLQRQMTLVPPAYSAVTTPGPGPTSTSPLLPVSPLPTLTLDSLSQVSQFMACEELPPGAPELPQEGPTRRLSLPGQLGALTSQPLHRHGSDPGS
row,Compound,"hERG current change (%, negative = inhibition) at 10uM"
1,CN1CCN(C(=O)CN(C)S(=O)(=O)c2ccc(F)cc2)CC1,16.8%
2,COc1ccc(C2CC(c3ccccc3)Nc3nc(N)nn32)cc1 (stereo not drawn),-25%
3,Cc1csc2ncnc(N3CCN(C(=S)Nc4ccc(C(F)(F)F)cc4)CC3)c12,-16.7%
4,C=CCNC(=O)/C(=C/c1cccc([N+](=O)[O-])c1)NC(=O)c1ccco1,-27.5%
5,Cc1ccc2sc(N3CCN(CCNC(=O)c4ccco4)CC3)nc2c1C.Cl,-58.2%
6,Cc1ccc(C(=O)c2sc3c(c2N)c(=O)[nH]c(=O)n3CCc2ccccc2)cc1,12.2%
7,CN1CCN(CCNC(=O)Nc2ccccc2C(F)(F)F)CC1,3.26%
8,CC1=NN(C(=O)c2cccc(Cn3nc(C)c([N+](=O)[O-])c3C)c2)C(O)(C(F)(F)F)C1 (stereo not drawn),0.484%
9,OCC1(CCOc2ccccc2)CCN(Cc2ccc(OC(F)F)cc2)CC1,-79%
10,Cc1ccc2c(c1)N(C(=O)CCC(=O)NCc1cccc(F)c1)CCO2,-5.21%
11,CN1CCN(c2ccc([N+](=O)[O-])cc2C(=O)N2CCCCC2)CC1,-7.66%
12,Cc1cc(C)n(CCn2nc(C)cc2C)n1,4.43%
13,COC(=O)c1ccc(Oc2nc(NC(C)(C)C)nc(N3CCOCC3)n2)cc1,-16.1%
14,CC(NCCC(Cc1ccccc1)c1ccco1)c1ccccc1 (stereo not drawn),-22%
15,Fc1ccc(NC(=S)N2CCN(C/C=C/c3ccccc3)CC2)c(F)c1,-25.8%
16,CCCCc1cc(=O)oc2cc(OCC(=O)NC3CCN(Cc4ccccc4)CC3)ccc12,-61.1%
17,O=C(COc1ccccc1F)NNC(=O)c1ccc(N2CCCCC2)c([N+](=O)[O-])c1,-36%
18,CC1CC(C)CN(C(=O)C2CCCN(c3ncnc4c3nc3n4CCCCC3)C2)C1 (stereo not drawn),-35.8%
19,CCCn1c(CCC(=O)O)nc2cc(S(=O)(=O)N3CCCC3)ccc21,12.1%

row,Compound,"hERG current change (%, negative = inhibition) at 10uM"
1,COc1ccccc1CNC(=O)COC(=O)c1cc([N+](=O)[O-])ccc1N1CCOCC1,-48.9%
2,CC(C)N(Cc1ccccc1)C(=S)Nc1ccc(OC(F)F)cc1,-56.7%
3,O=C(NCc1ccccn1)C1CCN(C(=O)c2cc3sccc3n2Cc2ccc(F)cc2)CC1,-46.5%
4,Cn1c(-c2ccccc2)c[n+]2c1CCCCC2.[Br-],-0.399%
5,O=C(CN1CCOCC1)Nc1ccc(NC(=O)c2ccccc2F)cc1,10.7%
6,Cc1cc(NC(=O)COc2ccccc2)n(-c2ccccc2)n1,-22.7%
7,O=C(CN1CCN(c2ccccc2F)CC1)c1ccc(O)c(O)c1,-70.7%
8,O=S(=O)(c1ccc2c(c1)nc(COc1ccc(Cl)cc1)n2CC1CCCO1)N1CCOCC1 (stereo not drawn),-65.2%
9,CC(=O)Nc1ccc(N2C(=O)CSC2c2ccc([N+](=O)[O-])cc2)cc1 (stereo not drawn),-11.3%
10,CC(C)CCn1c(CN2CCN(C(=O)c3ccco3)CC2)nc2c1c(=O)n(C)c(=O)n2C,-39.9%
11,O=C(CCNC(=O)c1ccco1)Nc1ccc(SC(F)F)cc1,-52.7%
12,CN1C(=O)CSC1=NCC12CC3CC(CC(C3)C1)C2,-19.6%
13,COc1ccc(-c2cc3ccccc3n2CC(O)Cn2nc(C)cc2C)cc1 (stereo not drawn),4.62%
14,CCC(N=c1cc(-c2ccc(OC)c(OC)c2)oc2ccc(C)cc12)C(=O)O (stereo not drawn),-20.7%
15,CCOc1ccc(S(=O)(=O)N(C)c2ccc(OCC(=O)NCc3cccnc3)cc2)cc1,-21.5%
16,C=CCn1c(SCC(=O)Nc2ccc(F)cc2)nnc1-c1cnccn1,-58.9%
17,Cc1ccc(S(=O)(=O)NC(CC(C)C)C(=O)NCC(C)(C)N2CCOCC2)cc1 (stereo not drawn),11.6%
18,O=C(OCC(=O)N1CCc2ccccc2C1)c1cccnc1Cl,-0.321%
19,O=C(NCCC1CCCCN1S(=O)(=O)c1cccs1)C(=O)Nc1cccc(F)c1 (stereo not drawn),-50.1%

row,Compound,"hERG current change (%, negative = inhibition) at 10uM"
1,CC(=O)NS(=O)(=O)c1ccccc1,9.31%
2,CN1CCN(CCCNC(=O)c2ccc(CS(=O)(=O)c3ccc(Br)cc3)o2)CC1,-10.3%
3,COc1cc(CNC2CCCC2)cc(Cl)c1OCc1ccccc1F.Cl,-1.44%
4,COc1ccc(C2CC(c3ccc(Br)cc3)=NN2C(=O)CN2CCCC2)cc1 (stereo not drawn),-68.1%
5,CCCC1=NN2C(=N)/C(=C\c3cc(C)n(-c4cc(C)cc(C)c4)c3C)C(=O)N=C2S1,-10.4%
6,Cc1cccc(C)c1NC(=O)CN(C)C(=O)c1cc([N+](=O)[O-])ccc1N1CCOCC1,24.1%
7,Cc1cc(N2CCN(C(=O)c3ccco3)CC2)n2ncnc2n1,-30.3%
8,Nc1c(C(=O)NCc2ccc(F)cc2)c2nc3ccccc3nc2n1CCCN1CCOCC1,0.0395%
9,CCN1CCN(C(C(=O)NC2CCCC2)c2cc3c(cc2[N+](=O)[O-])OCO3)CC1 (stereo not drawn),-1.51%
10,O=C1C2(CCC13COC(c1ccc(O)cc1)OC3)COC(c1ccc(O)cc1)OC2 (stereo not drawn),-2.43%
11,Cc1c(C(=O)N/N=C/c2ccc(N(C)C)cc2)[nH]c2ccc(Cl)cc12,2.69%
12,Cc1cccc(C)c1C(=NCCN(C)C)c1ccccc1.Cl,-41.3%
13,COc1cccc(C(=O)N2CCC(CCC(=O)Nc3cccc(C)c3)CC2)c1,-28.6%
14,Cc1nn(Cc2ccccc2)c(C)c1C(=O)N1CCN(S(=O)(=O)/C=C/c2ccccc2)CC1,-24.8%
15,O=C(CSc1nnc(-c2ccco2)n1Cc1ccccc1)OC1CCCCC1,-92.1%
16,O=C(C1CCC(=O)N(C2CC2)C1)N1CCC(Oc2ccccc2F)CC1 (stereo not drawn),2.26%
17,CN1CCC(OC(=O)COc2ccc(C(C)(C)C)cc2)CC1.Cl,-28.7%
18,COc1ccc(NC(C)=O)cc1S(=O)(=O)N(C)Cc1c(C)nn(-c2ccccc2)c1C,-13%
19,Clc1ccc(SCCCCN2CCOCC2)cc1.O=C(O)C(=O)O,-22.5%
